Reference: publication doi:10.1101/2024.03.05.583629

molecular target: pT7_6His-AlfaTag-ZIF268 (human, UniProt P18146 335-423); experiment: PADIT-seq; conditions: dsDNA, one strand shown

Sequence | binding signal [log2FC]
CTCGAGGATATCAAGATCTGGCCTCGGCGCGTGGGAAGGAACCTCTAGCTAGCCGACTCACTATAGGGATAATCGCCCTGAGCAAAGACC | 2.03 ± 0.0894
CTCGAGGATATCAAGATCTGGCCTCGGCGCGTGGTGGGGAACCTCTAGCTAGCCGACTCACTATAGGGATAATCGCCCTGAGCAAAGACC | 0.205 ± 0.103
CTCGAGGATATCAAGATCTGGCCTCGGCAACCCACGCGGAACCTCTAGCTAGCCGACTCACTATAGGGATAATCGCCCTGAGCAAAGACC | 0.721 ± 0.102
CTCGAGGATATCAAGATCTGGCCTCGGCCCCCCACGCGGAACCTCTAGCTAGCCGACTCACTATAGGGATAATCGCCCTGAGCAAAGACC | 0.155 ± 0.108
CTCGAGGATATCAAGATCTGGCCTCGGCCGCCCACGCGGAACCTCTAGCTAGCCGACTCACTATAGGGATAATCGCCCTGAGCAAAGACC | 2.69 ± 0.0695
CTCGAGGATATCAAGATCTGGCCTCGGCCAGTGGGCGGGAACCTCTAGCTAGCCGACTCACTATAGGGATAATCGCCCTGAGCAAAGACC | 1.87 ± 0.0948
CTCGAGGATATCAAGATCTGGCCTCGGCGCGTGGGAGGGAACCTCTAGCTAGCCGACTCACTATAGGGATAATCGCCCTGAGCAAAGACC | 3.65 ± 0.0848
CTCGAGGATATCAAGATCTGGCCTCGGCCGCCCACACGGAACCTCTAGCTAGCCGACTCACTATAGGGATAATCGCCCTGAGCAAAGACC | 1.63 ± 0.0957
CTCGAGGATATCAAGATCTGGCCTCGGCGCGCGGGCGGGAACCTCTAGCTAGCCGACTCACTATAGGGATAATCGCCCTGAGCAAAGACC | 1.18 ± 0.1
CTCGAGGATATCAAGATCTGGCCTCGGCGATTGGGCGGGAACCTCTAGCTAGCCGACTCACTATAGGGATAATCGCCCTGAGCAAAGACC | 0.0131 ± 0.0888
CTCGAGGATATCAAGATCTGGCCTCGGCGCGTGGGGAGGAACCTCTAGCTAGCCGACTCACTATAGGGATAATCGCCCTGAGCAAAGACC | 0.871 ± 0.0966
CTCGAGGATATCAAGATCTGGCCTCGGCGCGTGGCCCGGAACCTCTAGCTAGCCGACTCACTATAGGGATAATCGCCCTGAGCAAAGACC | 0.0738 ± 0.102
CTCGAGGATATCAAGATCTGGCCTCGGCCGCGGCCGCGGAACCTCTAGCTAGCCGACTCACTATAGGGATAATCGCCCTGAGCAAAGACC | 0.0714 ± 0.102
CTCGAGGATATCAAGATCTGGCCTCGGCGCGTGGGCGGGAACCTCTAGCTAGCCGACTCACTATAGGGATAATCGCCCTGAGCAAAGACC | 4.32 ± 0.0557
CTCGAGGATATCAAGATCTGGCCTCGGCGCGTGTGCGGGAACCTCTAGCTAGCCGACTCACTATAGGGATAATCGCCCTGAGCAAAGACC | 0.312 ± 0.112
CTCGAGGATATCAAGATCTGGCCTCGGCGCGTCAGCGGGAACCTCTAGCTAGCCGACTCACTATAGGGATAATCGCCCTGAGCAAAGACC | 0.0878 ± 0.104
CTCGAGGATATCAAGATCTGGCCTCGGCGTCCCACGCGGAACCTCTAGCTAGCCGACTCACTATAGGGATAATCGCCCTGAGCAAAGACC | 0.365 ± 0.0872
CTCGAGGATATCAAGATCTGGCCTCGGCCTGTGGGCGGGAACCTCTAGCTAGCCGACTCACTATAGGGATAATCGCCCTGAGCAAAGACC | 2.23 ± 0.0754
CTCGAGGATATCAAGATCTGGCCTCGGCCGCCCACCTGGAACCTCTAGCTAGCCGACTCACTATAGGGATAATCGCCCTGAGCAAAGACC | 0.259 ± 0.108
CTCGAGGATATCAAGATCTGGCCTCGGCTGCCCACGCGGAACCTCTAGCTAGCCGACTCACTATAGGGATAATCGCCCTGAGCAAAGACC | 0.958 ± 0.086
CTCGAGGATATCAAGATCTGGCCTCGGCCGCCCACCAGGAACCTCTAGCTAGCCGACTCACTATAGGGATAATCGCCCTGAGCAAAGACC | 0.0728 ± 0.0981
CTCGAGGATATCAAGATCTGGCCTCGGCCGCCCACGTGGAACCTCTAGCTAGCCGACTCACTATAGGGATAATCGCCCTGAGCAAAGACC | 1.68 ± 0.0823
CTCGAGGATATCAAGATCTGGCCTCGGCATGTGGGCGGGAACCTCTAGCTAGCCGACTCACTATAGGGATAATCGCCCTGAGCAAAGACC | 2.94 ± 0.0778
CTCGAGGATATCAAGATCTGGCCTCGGCGTTTGGGCGGGAACCTCTAGCTAGCCGACTCACTATAGGGATAATCGCCCTGAGCAAAGACC | 0.123 ± 0.0893
CTCGAGGATATCAAGATCTGGCCTCGGCGCGTGGACGGGAACCTCTAGCTAGCCGACTCACTATAGGGATAATCGCCCTGAGCAAAGACC | 0.177 ± 0.113
CTCGAGGATATCAAGATCTGGCCTCGGCGTTCCACGCGGAACCTCTAGCTAGCCGACTCACTATAGGGATAATCGCCCTGAGCAAAGACC | 0.016 ± 0.0847
CTCGAGGATATCAAGATCTGGCCTCGGCGCGTGGATCGGAACCTCTAGCTAGCCGACTCACTATAGGGATAATCGCCCTGAGCAAAGACC | 0.142 ± 0.102
CTCGAGGATATCAAGATCTGGCCTCGGCGCGTGGGTGGGAACCTCTAGCTAGCCGACTCACTATAGGGATAATCGCCCTGAGCAAAGACC | 4.08 ± 0.0892
CTCGAGGATATCAAGATCTGGCCTCGGCGCGTGGTCAGGAACCTCTAGCTAGCCGACTCACTATAGGGATAATCGCCCTGAGCAAAGACC | 0.198 ± 0.102
